Measurements: PubChem BioAssay (NCI)
This is part of a sample that, as a whole, favours compounds with a hit. Of some 83,000 tested, about 20% had one in any assay.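 96-well plates, one dose, 48 hours. Percent growth reported; active if below 10.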 Calls of active or inactive are those of the source.

How the values were obtained:
Assay in all cases: NCI-60 one-dose screen, 48 h (100 = growth as untreated, 0 = no growth, -100 = all killed)
Conditions in all cases: 10 µM unless noted
SR leukemia = test system: SR leukemia
RPMI-8226 leukemia = test system: RPMI-8226 leukemia
OVCAR-8 ovarian = test system: OVCAR-8 ovarian
OVCAR-5 ovarian = test system: OVCAR-5 ovarian
OVCAR-4 ovarian = test system: OVCAR-4 ovarian
SK-OV-3 ovarian = test system: SK-OV-3 ovarian
IGROV1 ovarian = test system: IGROV1 ovarian
OVCAR-3 ovarian = test system: OVCAR-3 ovarian
NCI/ADR-RES ovarian = test system: NCI/ADR-RES ovarian
T-47D breast = test system: T-47D breast
BT-549 breast = test system: BT-549 breast
MDA-MB-435 melanoma = test system: MDA-MB-435 melanoma
SW-620 colon = test system: SW-620 colon
MCF7 breast = test system: MCF7 breast
HCT-116 colon = test system: HCT-116 colon
HCC-2998 colon = test system: HCC-2998 colon
KM12 colon = test system: KM12 colon
HS 578T breast = test system: HS 578T breast

Measured: growth

c1ccc(Sc2ncnc3ccccc23)cc1
inactive: SR leukemia 25.5% | RPMI-8226 leukemia 20.9% | OVCAR-8 ovarian 82.1% | OVCAR-5 ovarian 98.4% | OVCAR-4 ovarian 76% | SK-OV-3 ovarian 112% | IGROV1 ovarian 77.9% | OVCAR-3 ovarian 71.2% | NCI/ADR-RES ovarian 83.5% | T-47D breast 63.8% | BT-549 breast 51.6% | MDA-MB-435 melanoma 38.1% | SW-620 colon 84.9% | MCF7 breast 63.8% | HCT-116 colon 72% | HCC-2998 colon 107% | KM12 colon 86.1%

COc1ccc(C(=O)COc2ccc(/C=C3\Oc4ccc(Cl)cc4C3=O)cc2)cc1
inactive: RPMI-8226 leukemia 181% | OVCAR-8 ovarian 76.6% | OVCAR-5 ovarian 103% | OVCAR-4 ovarian 86.3% | SK-OV-3 ovarian 98.7% | IGROV1 ovarian 32.9% | OVCAR-3 ovarian 113% | NCI/ADR-RES ovarian 88.6% | T-47D breast 78.2% | BT-549 breast 98.1% | MDA-MB-435 melanoma 106% | SW-620 colon 83.6% | MCF7 breast 47.1% | HCT-116 colon 23.6% | HCC-2998 colon 111% | KM12 colon 98.8%
active: SR leukemia -22.4%

CCN(CC)CCCNc1cccc2c(SCc3ccccc3)ccnc12
active: SR leukemia -27.9% | RPMI-8226 leukemia -39.7% | IGROV1 ovarian -40.3% | MDA-MB-435 melanoma -27.9%
inactive: OVCAR-8 ovarian 89.9% | OVCAR-5 ovarian 107% | OVCAR-4 ovarian 104% | SK-OV-3 ovarian 97.8% | OVCAR-3 ovarian 36.8% | NCI/ADR-RES ovarian 42% | T-47D breast 103% | BT-549 breast 74.8% | SW-620 colon 55% | MCF7 breast 98.6% | HCT-116 colon 75% | HCC-2998 colon 25.4% | KM12 colon 34%

CCCCNC(=O)NS(=O)(=O)c1ccc(N2N=C(c3cc(C)ccc3C)CC2c2cc(OC)c(OC)c(OC)c2)cc1 (stereo unspecified)
inactive: SR leukemia 12.7% | RPMI-8226 leukemia 28.3% | OVCAR-8 ovarian 53.2% | OVCAR-5 ovarian 95.9% | OVCAR-4 ovarian 77.7% | SK-OV-3 ovarian 68% | IGROV1 ovarian 41.4% | OVCAR-3 ovarian 53.3% | NCI/ADR-RES ovarian 30.3% | T-47D breast 38.4% | BT-549 breast 20.6% | SW-620 colon 66.6% | MCF7 breast 24.4% | HCT-116 colon 32.3% | KM12 colon 46.1%
active: MDA-MB-435 melanoma -46.2% | HCC-2998 colon -1.57%

O=C1c2cccnc2C(=O)c2c1c(C(=O)OCCN1CCCCC1)c1ccccn21
active: SR leukemia -23.9% | RPMI-8226 leukemia -29.9% | OVCAR-8 ovarian -58.2% | OVCAR-5 ovarian -27.8% | OVCAR-4 ovarian 0.138% | SK-OV-3 ovarian -36.8% | IGROV1 ovarian -16.7% | OVCAR-3 ovarian -2.68% | NCI/ADR-RES ovarian -25.5% | T-47D breast 4.01% | MDA-MB-435 melanoma -5.97% | SW-620 colon -13.6% | MCF7 breast -43.3% | HCT-116 colon -8.36% | HCC-2998 colon -46.6% | KM12 colon 8.77%
inactive: BT-549 breast 20.1%

O=C(/C=C/c1ccc(Cl)cc1)/C=C/c1cc2ccccc2[nH]c1=O
inactive: OVCAR-5 ovarian 128% | OVCAR-4 ovarian 84.1% | SK-OV-3 ovarian 99.9% | IGROV1 ovarian 78.8% | OVCAR-3 ovarian 15.9% | NCI/ADR-RES ovarian 86% | T-47D breast 48.7% | BT-549 breast 44.6% | HCC-2998 colon 73% | KM12 colon 28.3%
active: SR leukemia 1.79% | RPMI-8226 leukemia -22.2% | OVCAR-8 ovarian -11.5% | MDA-MB-435 melanoma -1.71% | SW-620 colon 8.48% | MCF7 breast 5.22% | HCT-116 colon -55.7%

O=C1C[C@H](N2C(=O)c3ccccc3S2(=O)=O)C2CO[C@@H]1O2
inactive: SR leukemia 10.3% | RPMI-8226 leukemia 91.1% | OVCAR-8 ovarian 93.7% | OVCAR-5 ovarian 97.5% | OVCAR-4 ovarian 84.3% | SK-OV-3 ovarian 98.5% | IGROV1 ovarian 103% | OVCAR-3 ovarian 86.9% | HS 578T breast 102% | NCI/ADR-RES ovarian 98.3% | T-47D breast 54.1% | MDA-MB-435 melanoma 95.7% | SW-620 colon 56.1% | MCF7 breast 23.1% | HCT-116 colon 42.7% | HCC-2998 colon 99.3% | KM12 colon 102%

CCN(CC)CCC(=O)Nc1ccc(Cn2nnc3c2C(=O)c2nnn(Cc4ccc(NC(=O)CCN(CC)CC)cc4)c2C3=O)cc1
active: SR leukemia -18.9% | RPMI-8226 leukemia -16.6% | OVCAR-8 ovarian -35.6% | OVCAR-5 ovarian -19.1% | OVCAR-4 ovarian -72.7% | SK-OV-3 ovarian -8.54% | IGROV1 ovarian -55.6% | OVCAR-3 ovarian -16.2% | T-47D breast -58% | BT-549 breast -94.2% | MDA-MB-435 melanoma -80.1% | SW-620 colon -9.46% | MCF7 breast -60.2% | HCT-116 colon -87.9% | HCC-2998 colon -47.2% | KM12 colon -6.54%
inactive: NCI/ADR-RES ovarian 99.3%

CN(C)c1ccc(/C=C(\C#N)c2nc3ccccc3s2)cc1
inactive: SR leukemia 87.5% | RPMI-8226 leukemia 111% | OVCAR-8 ovarian 99.5% | OVCAR-5 ovarian 109% | OVCAR-4 ovarian 90.9% | SK-OV-3 ovarian 111% | IGROV1 ovarian 103% | OVCAR-3 ovarian 119% | NCI/ADR-RES ovarian 107% | T-47D breast 89.4% | BT-549 breast 72.9% | MDA-MB-435 melanoma 89.1% | SW-620 colon 112% | MCF7 breast 89% | HCT-116 colon 96.8% | HCC-2998 colon 106% | KM12 colon 108%

Nc1ccc(N2CCOCC2)cc1
inactive: SR leukemia 110% | RPMI-8226 leukemia 112% | OVCAR-8 ovarian 105% | OVCAR-5 ovarian 91.7% | OVCAR-4 ovarian 92.8% | SK-OV-3 ovarian 104% | IGROV1 ovarian 105% | OVCAR-3 ovarian 99.7% | HS 578T breast 125% | NCI/ADR-RES ovarian 85.6% | T-47D breast 88.1% | BT-549 breast 82.1% | SW-620 colon 111% | MCF7 breast 88.8% | HCT-116 colon 98% | HCC-2998 colon 96.9% | KM12 colon 115%

CNc1cc2nc3cc(NC)c(C)cc3cc2cc1C
active: SR leukemia -27.6% | RPMI-8226 leukemia 3.16% | OVCAR-8 ovarian 2.25% | OVCAR-3 ovarian 3.6% | T-47D breast 7.86% | SW-620 colon 8.75% | MCF7 breast 3.03% | HCT-116 colon 5.54% | KM12 colon -40.7%
inactive: OVCAR-5 ovarian 24.5% | OVCAR-4 ovarian 10.8% | SK-OV-3 ovarian 12.7% | IGROV1 ovarian 21.1% | NCI/ADR-RES ovarian 40.7% | BT-549 breast 20.6% | MDA-MB-435 melanoma 41.7% | HCC-2998 colon 18.7%

COc1ccc2nc3cc(Cl)ccc3c(N3CCN(c4nccc(Nc5ccc(Cl)cc5)n4)CC3)c2c1
inactive: SR leukemia 30.4% | RPMI-8226 leukemia 43.9% | OVCAR-8 ovarian 80.7% | OVCAR-5 ovarian 90.6% | OVCAR-4 ovarian 60.7% | SK-OV-3 ovarian 88.4% | IGROV1 ovarian 83.1% | OVCAR-3 ovarian 49.5% | HS 578T breast 84.3% | NCI/ADR-RES ovarian 80.7% | T-47D breast 32.2% | MDA-MB-435 melanoma 78.7% | SW-620 colon 73.7% | MCF7 breast 41.6% | HCT-116 colon 12% | HCC-2998 colon 92.3% | KM12 colon 62.3%

O=[N+]([O-])c1cccc(-c2nc3sccn3c2-c2ccnc(NCCCNS(=O)(=O)c3cccc(F)c3)n2)c1
inactive: SR leukemia 13.2% | OVCAR-5 ovarian 66.2% | SK-OV-3 ovarian 44.6% | SW-620 colon 22.9% | HCC-2998 colon 65.6%
active: RPMI-8226 leukemia -32.5% | OVCAR-8 ovarian -5.3% | OVCAR-4 ovarian -12.2% | IGROV1 ovarian 3.18% | OVCAR-3 ovarian -2.65% | NCI/ADR-RES ovarian -20.8% | T-47D breast -13.4% | BT-549 breast -16.8% | MDA-MB-435 melanoma -19.4% | MCF7 breast -18.9% | HCT-116 colon 7.77% | KM12 colon -10.6%

O=C(Nc1cccc2[nH]c(C(F)(F)F)nc12)c1ccc(Br)cc1F
active: RPMI-8226 leukemia 4.55%
inactive: SR leukemia 18.5% | OVCAR-8 ovarian 33.2% | OVCAR-5 ovarian 98.9% | OVCAR-4 ovarian 11.8% | SK-OV-3 ovarian 65.1% | IGROV1 ovarian 42.2% | OVCAR-3 ovarian 24.4% | HS 578T breast 70.4% | NCI/ADR-RES ovarian 10.8% | BT-549 breast 19.4% | MDA-MB-435 melanoma 26.9% | SW-620 colon 41.6% | MCF7 breast 27.1% | HCT-116 colon 22.7% | HCC-2998 colon 48.3% | KM12 colon 27%

CC1=C(NCCN2CCCC2)C(=O)c2c(OCc3ccc(C(F)(F)F)cc3)cccc2C1=O
inactive: RPMI-8226 leukemia 29.7% | OVCAR-8 ovarian 77% | OVCAR-5 ovarian 90.1% | OVCAR-4 ovarian 84.7% | SK-OV-3 ovarian 95.6% | IGROV1 ovarian 89.1% | OVCAR-3 ovarian 83.6% | HS 578T breast 87.6% | NCI/ADR-RES ovarian 87.5% | T-47D breast 73.6% | MDA-MB-435 melanoma 70.9% | SW-620 colon 83.5% | MCF7 breast 59.9% | HCT-116 colon 33.9% | HCC-2998 colon 107% | KM12 colon 85%
active: SR leukemia -15.7%

Nc1cc(O)cc2cccnc12
active: MDA-MB-435 melanoma -9.72%
inactive: SR leukemia 73% | RPMI-8226 leukemia 68.9% | OVCAR-8 ovarian 80.9% | OVCAR-5 ovarian 107% | OVCAR-4 ovarian 105% | SK-OV-3 ovarian 83.4% | IGROV1 ovarian 53.4% | OVCAR-3 ovarian 88.8% | HS 578T breast 121% | NCI/ADR-RES ovarian 87.3% | T-47D breast 83.9% | BT-549 breast 87% | MCF7 breast 55.8% | HCT-116 colon 80.3% | HCC-2998 colon 100% | KM12 colon 99.8%

O=c1c2c3c(sc2n2c(CCl)nnc2n1Cc1ccccc1)CCCC3
inactive: SK-OV-3 ovarian 103% | NCI/ADR-RES ovarian 19%
active: SR leukemia -33.9% | RPMI-8226 leukemia -38.8% | OVCAR-8 ovarian 7.48% | OVCAR-5 ovarian -58.9% | OVCAR-4 ovarian -99.3% | IGROV1 ovarian -42.9% | OVCAR-3 ovarian -98.4% | T-47D breast -69.9% | BT-549 breast -93.5% | MDA-MB-435 melanoma -64.5% | SW-620 colon -82.9% | MCF7 breast -79.9% | HCT-116 colon -56.2% | HCC-2998 colon -69.3% | KM12 colon -69.6%

CNCc1cccc2c1OCCOCCOCCN(C)S(=O)(=O)c1ccc(cc1)-c1cnc(N)c(n1)C(=O)N2
inactive: RPMI-8226 leukemia 44.6% | OVCAR-8 ovarian 52.9% | OVCAR-5 ovarian 160% | OVCAR-4 ovarian 72.8% | SK-OV-3 ovarian 19.4% | IGROV1 ovarian 42.5% | OVCAR-3 ovarian 42.8% | NCI/ADR-RES ovarian 80.1% | T-47D breast 47% | BT-549 breast 55.6% | MDA-MB-435 melanoma 46.2% | SW-620 colon 37.8% | MCF7 breast 42.2% | HCT-116 colon 15.4% | HCC-2998 colon 75.5% | KM12 colon 43.6%
active: SR leukemia -35%
